Reference: PubChem BioAssay (NCATS)
Results filed as inconclusive are left out. The source made the active and inactive calls. The call rests on the fitted dose curve; in most records, active means well fitted inhibition curve with a large enough effect; inconclusive means small, poorly fitted or top-dose-only effect; inactive means flat fitted curve, though single readings scatter.

Legend:
Assay in all cases: qHTS profiling for inhibitors of Plasmodium falciparum proliferation (AID 504749); further: nearly all actives have a fitted effect of over 60% in size
[1] = tested on: CP286; details: P. falciparum in erythrocytes, SYBR Green DNA, 72 h; series mostly up to 28.7 µM
In short: (§1)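 Each compound contacts P. falciparum-infected red blood cells for 72 h at 37 C; lysis buffer (Tris, EDTA, saponin, Triton X, SYBR Green I) is added and fluorescence measured next morning; values normalized to controls.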

[2] = tested on: CP291; details: P. falciparum in erythrocytes, SYBR Green DNA, 72 h; series mostly up to 28.7 µM
In short: as §1

[3] = tested on: CP297; details: P. falciparum in erythrocytes, SYBR Green DNA, 72 h; series mostly up to 28.7 µM
In short: as §1

[4] = tested on: CP305; details: P. falciparum in erythrocytes, SYBR Green DNA, 72 h; series mostly up to 28.7 µM
In short: as §1

[5] = tested on: CP315; details: P. falciparum in erythrocytes, SYBR Green DNA, 72 h; series mostly up to 28.7 µM
In short: as §1

[6] = tested on: CP325; details: P. falciparum in erythrocytes, SYBR Green DNA, 72 h; series mostly up to 28.7 µM
In short: as §1

[7] = tested on: CP329; details: P. falciparum in erythrocytes, SYBR Green DNA, 72 h; series mostly up to 28.7 µM
In short: as §1

[8] = tested on: CP335; details: P. falciparum in erythrocytes, SYBR Green DNA, 72 h
In short: as §1

[9] = tested on: DFO2036; details: P. falciparum in erythrocytes, SYBR Green DNA, 72 h; series mostly up to 28.7 µM
In short: as §1

[10] = tested on: DIV14; details: P. falciparum in erythrocytes, SYBR Green DNA, 72 h; series mostly up to 28.7 µM
In short: as §1

[11] = tested on: DIV17; details: P. falciparum in erythrocytes, SYBR Green DNA, 72 h; series mostly up to 28.7 µM
In short: as §1

[12] = tested on: DIV30; details: P. falciparum in erythrocytes, SYBR Green DNA, 72 h; series mostly up to 28.7 µM
In short: as §1

[13] = tested on: ECU; details: P. falciparum in erythrocytes, SYBR Green DNA, 72 h; series mostly up to 28.7 µM
In short: as §1

[14] = tested on: FAB9; details: P. falciparum in erythrocytes, SYBR Green DNA, 72 h; series mostly up to 28.7 µM
In short: as §1

[15] = tested on: GB4; details: P. falciparum in erythrocytes, SYBR Green DNA, 72 h; series mostly up to 28.7 µM
In short: as §1

[16] = tested on: HB3; details: P. falciparum in erythrocytes, SYBR Green DNA, 72 h; series mostly up to 28.7 µM
In short: as §1

[17] = tested on: ICS; details: P. falciparum in erythrocytes, SYBR Green DNA, 72 h; series mostly up to 28.7 µM
In short: as §1

[18] = tested on: JCK; details: P. falciparum in erythrocytes, SYBR Green DNA, 72 h; series mostly up to 28.7 µM
In short: as §1

[19] = tested on: N140; details: P. falciparum in erythrocytes, SYBR Green DNA, 72 h; series mostly up to 28.7 µM
In short: as §1

[20] = tested on: Dd2; details: P. falciparum in erythrocytes, SYBR Green DNA, 72 h; series mostly up to 28.7 µM
In short: as §1
Potency means the concentration at half of the fitted maximal effect.

| SMILES | Potency [1] | Potency [2] | Potency [3] | Potency [4] | Potency [5] | Potency [6] | Potency [7] | Potency [8] | Potency [9] | Potency [10] | Potency [11] | Potency [12] | Potency [13] | Potency [14] | Potency [15] | Potency [16] | Potency [17] | Potency [18] | Potency [19] | Potency [20] |
| --- | --- | --- | --- | --- | --- | --- | --- | --- | --- | --- | --- | --- | --- | --- | --- | --- | --- | --- | --- | --- |
| C=CCNC1=C2C[C@@H](C)C[C@H](OC)[C@H](O)[C@@H](C)/C=C(\C)[C@H](OC(N)=O)[C@@H](OC)/C=C\C=C(/C)C(=O)NC(=CC1=O)C2=O | 3.55 µM (active) | 4.26 µM (active) | 1.69 µM (active) | 4.78 µM (active) | 3.79 µM (active) | 4.26 µM (active) | 4.26 µM (active) | 1.69 µM (active) | 2 µM (active) | 1.51 µM (active) | 1.2 µM (active) | 1.69 µM (active) | 1 µM (active) | 11.2 µM (active) | 1.51 µM (active) | 2 µM (active) | 0.708 µM (active) | 12.6 µM (active) | 0.891 µM (active) |  |
| COC1C(OC(=O)/C=C/C=C/C=C/C=C/C(=O)O)CCC2(CO2)C1C1(C)OC1CC=C(C)C (configuration not stated) |  | 8.49 µM (active) |  |  | 1.69 µM (active) | 7.57 µM (active) | 0.601 µM (active) |  |  | 0.379 µM (active) | 5.36 µM (active) |  |  |  | 1.69 µM (active) |  |  | inactive |  | 0.0398 µM (active) |
| CCCOc1ccc2nc(NC(=O)OC)sc2c1 | inactive | inactive | inactive | inactive | inactive | inactive | inactive |  | inactive | inactive | inactive | inactive | inactive | inactive | inactive | inactive | inactive | inactive | inactive | inactive |
